# Screens as filed in PubChem.
# A selection: hits, their analogues and other compounds. The true share with any hit is near 6.1%.
# S2 tox – Viability Counterscreen for Primary qHTS for Inhibitors of ATXN expression; AID 651635, 2014; Potency, µM (highest dose often 56.7 µM), usual class: cytotoxic; S2 cells (HEK-293 line with an ATXN2-luciferase reporter) viability, CellTiter-Fluor protease fluorescence, 24 h; hit rate 0.49% among 400,000; also: nearly all actives have a fitted effect of over 40% in size
# RORgamma inh – qHTS for inhibitors of ROR gamma transcriptional activity. Nuclear receptor ROR-gamma (Mus musculus), P51450. Drosophila S2 Gal4-RORgamma UAS-luciferase reporter, 20 h. Potency, µM (series often up to 53.6 µM), for inactives: at the top dose activity change, negative = inhibition, hits mostly inhibitors. hit rate 5.4% among 310,000. AID 2551, 2010; also: % is scaled to controls: 0 for no effect and ±100 for the full control effect; nearly all actives have a fitted effect of over 60% in size
# Target sequence (P51450 whole entry, looked up, the tested form may be a part): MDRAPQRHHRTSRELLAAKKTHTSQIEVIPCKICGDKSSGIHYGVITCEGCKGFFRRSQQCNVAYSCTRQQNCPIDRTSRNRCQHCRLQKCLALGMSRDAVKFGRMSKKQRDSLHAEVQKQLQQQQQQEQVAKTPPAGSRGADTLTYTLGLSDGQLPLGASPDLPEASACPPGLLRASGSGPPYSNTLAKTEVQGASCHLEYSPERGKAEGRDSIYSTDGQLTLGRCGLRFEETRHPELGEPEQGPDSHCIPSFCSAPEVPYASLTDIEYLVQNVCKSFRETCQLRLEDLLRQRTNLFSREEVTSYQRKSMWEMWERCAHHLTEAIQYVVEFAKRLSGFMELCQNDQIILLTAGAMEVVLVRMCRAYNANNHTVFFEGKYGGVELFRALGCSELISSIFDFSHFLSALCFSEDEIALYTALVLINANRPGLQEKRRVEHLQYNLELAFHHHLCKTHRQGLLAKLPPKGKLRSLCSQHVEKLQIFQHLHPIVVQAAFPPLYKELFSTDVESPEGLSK
#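 In this cell-based reporter format, copper sulfate (700 uM final) drives Gal4–ROR gamma fusion expression from a metallothionein promoter in Drosophila Schneider cells; compounds preincubated 1 hr, reporter read after 20 hr at ambient temperature.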
# TGFb inhibitor – qHTS for Inhibitors of TGF-b; Potency, µM (top dose mostly 46.1 µM), for inactives: at the highest dose activity, negative = inhibition, actives largely listed as inhibitors; AID 588855, 2011; HepG2 CAGA-GFP TGF-b/SMAD3 reporter, GFP fluorescence, 18 h; TGF-beta stimulated, 500 pg/mL final; hit rate 1.2% among 410,000; also: % is scaled to controls: 0 for no effect and ±100 for the full control effect; nearly all actives have a fitted effect of over 65% in size
#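 GFP signal (ex488/em500-530) from TGF-beta-stimulated HEPG2 CAGA-GFP cells, 500 pg/mL final, 18 h at 37 degrees C in DMEM plus 1% FBS, normalized to unstimulated and DMSO-stimulated controls.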
# ATXN2 expr inh – Primary qHTS for Inhibitors of ATXN expression. HEK-293 ATXN2-luciferase reporter, luminescence, 24 h. Potency, µM (top dose mostly 57 µM), for the others: at the highest dose activity change, negative = inhibition, usual class: inhibitors. hit rate 0.72% among 360,000; also: % is scaled to controls: 0 for no effect and ±100 for the full control effect; nearly all actives have a fitted effect of over 55% in size
#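 qHTS (up to 57 uM final) was run with 24 h compound exposure of reporter cells at 37 °C. Each well was multiplexed: SteadyGlo luminescence measured ATXN2-luciferase expression after a fluorogenic Gly-Phe-AFC viability readout (25 uM final).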
# Gal4-VP16 FLuc – VP16 counterscreen qHTS for inhibitors of ROR gamma transcriptional activity; hit rate 3.5% among 310,000; Drosophila S2 Gal4-VP16 UAS-luciferase, luminescence, 20 h; Potency, µM (series often up to 53.6 µM), inactives show at the highest dose activity, negative = inhibition, hits mostly inhibitors;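 also: Gal4-VP16 expression switched on by copper sulfate through the metallothionein promoter; % is scaled to controls: 0 for no effect and ±100 for the full control effect; nearly all actives have a fitted effect of over 50% in size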
# HepG2 viability – qHTS for Inhibitors of TGF-b: Cytotox Counterscreen. HepG2 CAGA-GFP viability, ATP luminescence, 18 h. Potency, µM (titrated, usually from 46.1 µM), for inactives: at the highest dose activity change, negative = cytotoxicity, actives largely listed as cytotoxic. hit rate 0.76% among 410,000
#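 CellTiter-Glo luminescence gave cytotoxicity after 18 hours at 37 degrees C. The cells were HepG2 CAGA-GFP in 1% FBS DMEM, stimulated with 500 pg/mL TGF-beta after compound addition. %Activity was normalised to no-cell wells (complete cell-killing) and DMSO (no toxicity), and curves were fitted and classified.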
# The depositor's hits bear a star; i = inactive; ? = inconclusive; · = no result given; ! = not active in a repeat; [ ] = dose if it differs, or a comment. Calls follow the shape of the dose curve; as a rule, active = well fitted curve in the direction sought with a large enough effect; inconclusive = small, poorly fitted or top-dose-only effect, or another doubt; inactive = no such curve, though single readings can be large; an effect the other way counts as inactive or inconclusive. Potency is read from the fitted curve at half-maximal effect.
SMILES,S2 tox,RORgamma inh,TGFb inhibitor,ATXN2 expr inh,Gal4-VP16 FLuc,HepG2 viability
Cc1ccccc1C(=O)Nc1cc(S(=O)(=O)N2CCCCC2)ccc1N1CCN(C)CC1,i,7%,-23%,-18%,-3%,-28%
O=C(Nc1nc2ccccc2n1CCN1CCCCC1)c1ccco1,i,0%[10 µM],?,2%,?,11%
COc1ccc(NC(=S)NC2CCCCC2)cn1,i,13µM*,?,17%,?,5%
COc1ccc(-c2nc3cc(C)ccc3cc2CN(C(=O)c2csc(C)n2)C2CC2)cc1OC,i,·,·,·,·,·
COC(=O)C(=O)C/C(=N/Nc1ncnc2ccccc12)c1ccc(Cl)cc1,·,11µM*,?,26%,?,-49%
COc1ccc(C2=NN(C(=O)CSc3nc4ccccc4s3)C(c3ccc(OC)cc3)C2)cc1 (stereo not given),i,?,-2%,0%,7.1µM*,1%
COCCNC(=S)N/N=C(\C)c1cccc(OC)c1,i,4µM*,?,6%,?,-19%
C[C@@H]1CN([C@@H](C)CO)C(=O)c2cc(/C=C/c3ccccc3)cnc2O[C@@H]1CN(C)S(=O)(=O)c1ccc(F)cc1,i,·,3%,-4%,·,-1%
CCC1OCCC=CC1C (stereo not given),·,9%[10 µM],·,·,-3%[10 µM],·
Clc1ccc(N2CCN(/N=C/c3ccncc3)CC2)cc1,i,-1%,-18%,-8%,?,28%
O=C(CCn1c(=O)[nH]c2ccccc21)NCC1Cc2cc(Cl)cc(-c3ccncc3)c2O1 (stereo not given),i,·,·,·,·,·
Cc1ccc2nc(-c3ccc(NC(=S)NC4CC(C)(C)NC(C)(C)C4)cc3)sc2c1,?,?,?,7%,1%,13µM*
Cc1ccnc2ccc(N)cc12,·,·,-10%,·,·,-29%
CC(=O)/C=C\c1cn(-c2ncc(C(F)(F)F)cc2Cl)c2ccccc12,i,25%,-5%,-34%,-3%,-7%
CCc1nnc(NC(=O)c2ccc(Cl)nc2)s1,i,?,4%,7%,-15%,0%
Cc1ccc2nc(NC(=O)c3ccccn3)sc2c1,?,0.35µM*,0%,?,1.1µM*,-51%
CCCCN(C)S(=O)(=O)c1ccc(C(=O)Nc2nnc(CSC)o2)cc1,i,0.79µM*,-9%,?,1.1µM*,-14%
COc1ccc(CCNC(=O)c2c(C)oc3ncn(C)c(=O)c23)c(OC)c1,i,·,1%,9%,·,-3%
COc1ccc([N+](=O)[O-])cc1N,·,11%,·,·,8%,·
COc1ccc(-c2c(C)nn3c(-c4ccccc4)cc(C)nc23)cc1,i,-6%,3%,-15%,4%,-3%
Cn1c(-c2ccc3c(c2)OCO3)cnc1NC(=O)CCC(=O)NCCc1ccccc1,?,3.2µM*,15%,50%,5.6µM*,3%
COc1ccc(/C=C/C(=O)Nc2ccccc2)cc1OC,i,5%,-3%,·,-4%,6%
Cc1cccc(NC(=O)c2cnc3sc(N4CCCC4)nn3c2=O)c1C,·,·,?,·,·,-1%
CCn1cc(-c2cc(C(=O)O)c3ccccc3n2)c(C)n1,i,?,-21%,-2%,-26%,22%
CNC(=O)c1ccc(CSc2nc3cccnc3n2Cc2cccc(F)c2)cc1,i,·,-27%,-3%,·,-62%
SMILES,S2 tox,RORgamma inh,TGFb inhibitor,ATXN2 expr inh,Gal4-VP16 FLuc,HepG2 viability
CCC1C(=O)NCCN1Cc1ccc2c(c1)CN(Cc1cccc(OC)c1OC)CCO2 (stereo not given),i,·,·,·,·,·
CCCCCCC[C@@H](C/C=C/CCC(=O)O)OC,?,·,-1%,-10%,·,-27%
C/C(=N\NC(=S)NCc1ccccc1)c1ccc2c(c1)OCCO2,i,2.8µM*,?,·,8.9µM*,-39%
COc1cccc(CNC(=S)Nc2cccc(Cl)c2C)c1,i,5µM*,-7%,-15%,3.5µM*,0%
COc1ccc(C(=O)COc2ccc(F)cc2)c(O)c1,i,5%,-2%,58%,-3%,-2%
Cc1c(NC(=O)CCc2ccccc2)cccc1[N+](=O)[O-],i,3%,2%,-35%[11.3 µM],1%,9%
CC(C)(C)CC(=O)NC(=S)Nc1ccccc1[N+](=O)[O-],i,6.3µM*,-2%,·,?,-3%
CNC(=S)N/N=C/c1cn(CCOc2cccc(OC)c2)c2ccccc12,?,1µM*,-3%,-2%,5µM*,-26%
COc1ccc(OCc2ccc(-c3nc(C#N)c(N4CCN(C)CC4)o3)o2)cc1,i,·,-14%,-25%,·,-26%
CCOc1ccc(NS(=O)(=O)c2ccc(NC(=O)N3CCCC3)cc2)cc1,i,·,3%,-7%,·,1%
CCn1c(=S)sc2c(=O)n(CC(=O)Nc3ccccc3C(F)(F)F)c(C)nc21,32µM*,-17%,1%,·,4%,-13%
Oc1c(Cl)cc(Cl)c2c1NCCC2,?,3.2µM*,14µM*,?,5µM*,-46%
CCOc1ccccc1NC(=O)/C=C/C(N)=O,·,4.5µM*,?,?,5.6µM*,-38%
Cc1[nH]c2ccccc2c1/C=N\NC(=O)c1ccccc1Cl,i,·,2%,·,·,-54%
COc1ccc(C(=O)NN/C(C)=C/C(=O)c2ccccc2)cc1,?,6.3µM*,-23%,9%,5µM*,-35%
CCN(CCCN(C)C)c1ccc(/C=C/c2ccnc3ccccc23)cc1,·,·,22%,·,·,-2%
O=C(Nc1nc2ccccc2c2nc3ccccc3n12)c1ccc(F)cc1,·,3%,·,·,-5%,·
Oc1cccc2c(NC(=S)Nc3ccc(OC(F)F)cc3)cccc12,i,?,-12%,20%,11µM*,-29%
N/C(Cc1ccc(Cl)cc1)=N\OC(=O)c1ccc2ccccc2c1,?,-26%,7%,7%,20µM*,-17%
Cc1ccc(/C=C2/SC(=S)N(CCCC(=O)Nc3ccc(O)cc3)C2=O)cc1,?,0.4µM*,?,2.5µM*,?,-52%
CCN1CCN(Cc2ccc(NC(=O)c3ccc(C)c(NC(=O)C(=O)c4c[nH]c5ccccc45)c3)cc2C(F)(F)F)CC1,14µM*,13µM*,18µM*,14µM*!,?,16µM*!
O=C(NC(=S)NC12CC3CC(CC(C3)C1)C2)c1ccc(F)cc1,i,·,-2%,23%,·,-23%
